PubChem BioAssay (NCI)
Compounds without any hit were thinned out: in the full panel of roughly 79,000, 15% have a hit. Activity calls are given as the source filed them. No stated cut-off is given here; in the data, active means growth inhibition above about 70%; inactive means the rest.

How the values were obtained:
[1] = NCI Yeast Anticancer Drug Screen. Data for the mec2-1 strain (AID 157); conditions: S. cerevisiae mec2-1 strain, active compounds read high
How it was run: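 Vehicle-treated cultures served as reference for growth inhibition of compound-exposed mec2-1 yeast.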

[2] = NCI Yeast Anticancer Drug Screen. Data for the rad14 strain (AID 159);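 further: 0% = growth of vehicle-treated control cultures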; conditions: S. cerevisiae rad14 strain growth inhibition, active compounds read high
How it was run: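 Readout: yeast growth inhibition, referenced to vehicle-only cultures. Strain bears a defined alteration in DNA damage repair.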

[3] = NCI Yeast Anticancer Drug Screen. Data for the sgs1 mgt1 strain (AID 161);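 further: 0% = growth of cultures given vehicle only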; conditions: S. cerevisiae sgs1 mgt1 strain, active compounds read high
How it was run: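 Read-out: growth inhibition vs vehicle controls. Cells: mutant yeast strain deficient in DNA damage repair.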

[4] = NCI Yeast Anticancer Drug Screen. Data for the CLN2oe strain (AID 163);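 further: 0% = growth of vehicle-only control cultures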; conditions: S. cerevisiae CLN2oe strain, active compounds read high
How it was run: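 Inhibition relative to vehicle-treated yeast is reported. Cells: strain with genetic alteration in cell-cycle control, grown with compound.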

[5] = NCI Yeast Anticancer Drug Screen. Data for the cln2 rad14 strain (AID 165);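 further: 0% = growth equal to vehicle treated cultures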; conditions: S. cerevisiae cln2 rad14 strain, active compounds read high
How it was run: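 Each compound was tested on cln2 rad14 yeast. Inhibition of growth was calculated against vehicle-exposed controls.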

[6] = NCI Yeast Anticancer Drug Screen. Data for the bub3 strain (AID 167); conditions: S. cerevisiae bub3 mutant strain, active compounds read high
How it was run: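 Part of a panel of yeast mutants defective in DNA damage repair or cell cycle regulation. Each strain is grown with compound, and inhibition is calculated relative to solvent-treated cultures.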

[7] = NCI Yeast Anticancer Drug Screen. Data for the wt2 strain (AID 169);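 further: 0% = growth of vehicle-treated yeast cultures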; conditions: S. cerevisiae wt2 strain growth inhibition, active compounds read high
How it was run: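 Inhibition of yeast growth was determined after compound treatment, normalised to controls receiving only vehicle.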

[8] = NCI Yeast Anticancer Drug Screen. Data for the mlh1 strain (AID 171);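 further: 0% = growth of vehicle-treated control cultures of the same strain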; conditions: S. cerevisiae mlh1 strain growth inhibition, active compounds read high
How it was run: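 Vehicle-normalised growth inhibition of a repair- or checkpoint-altered yeast strain following compound treatment.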

[9] = NCI Yeast Anticancer Drug Screen. Data for the sgs1 strain (AID 173);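 further: 0% = growth of vehicle-only control cultures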; conditions: S. cerevisiae sgs1 mutant, active compounds read high
How it was run: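 Screen format: yeast with repair or checkpoint alterations, compound exposure, growth read relative to vehicle.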

[10] = NCI Yeast Anticancer Drug Screen. Data for the mlh1 rad18 strain (AID 175); conditions: S. cerevisiae mlh1 rad18 strain growth inhibition, active compounds read high
How it was run: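 Vehicle-treated cultures served as the reference for growth inhibition in a yeast strain carrying DNA damage repair alterations exposed to each compound.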

[11] = NCI Yeast Anticancer Drug Screen. Data for the rad18 strain (AID 177); conditions: S. cerevisiae rad18 mutant growth inhibition, active compounds read high
How it was run: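 Test articles were incubated with altered yeast defective in DNA damage repair. Results are given as inhibition of growth versus vehicle.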

[12] = NCI Yeast Anticancer Drug Screen. Data for the rad52 strain (AID 147);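 further: 0% = growth of vehicle-treated control cultures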; conditions: S. cerevisiae rad52 mutant growth inhibition, active compounds read high
How it was run: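 Vehicle-treated cultures served as the reference for growth inhibition of compound-exposed yeast bearing a DNA repair mutation.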

[13] = NCI Yeast Anticancer Drug Screen. Data for the wt1 strain (AID 149);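 further: 0% = growth of vehicle-treated wt1 cultures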; conditions: S. cerevisiae wt1 strain (SPY 50644) growth inhibition, active compounds read high
How it was run: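 The wt1 strain was treated with compounds, and growth was compared with vehicle-treated cultures to give inhibition.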

[14] = NCI Yeast Anticancer Drug Screen. Data for the rad50EPP+ strain (AID 151);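 further: 0% = growth of vehicle-treated control cultures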; conditions: S. cerevisiae rad50 mutant strain, active compounds read high
How it was run: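 In this screen, rad50EPP+ yeast were exposed to compounds. Growth inhibition was scored against vehicle-treated controls.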

[15] = NCI Yeast Anticancer Drug Screen. Data for the mgt1 strain (AID 153); conditions: S. cerevisiae mgt1 mutant growth inhibition, active compounds read high
How it was run: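 mgt1 strain exposed; growth vs vehicle control recorded as inhibition.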

[16] = NCI Yeast Anticancer Drug Screen. Data for the rad50 strain (AID 155);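 further: 0% = growth of vehicle-only cultures of the same strain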; conditions: S. cerevisiae rad50 strain growth inhibition, active compounds read high
How it was run: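 Cells are treated with compound, grown, and their growth is then scored against vehicle-only cultures of the same repair-deficient yeast strain.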

[17] = at 5.0 µM (retest, dose inferred, filed as 0.5)
[18] = at 50.0 µM (retest, dose inferred, filed as 5.0)

Measured: growth inhibition

NCc1c(O)ccc2ccccc12
inactive: [1]; [17] -46% | [1]; at 11.0 µM 4% | [1]; at 33.0 µM 25% | [1]; [18] -15% | [1]; at 50.0 µM 47.5% | [2]; at 1.2 µM -3% | [2]; at 3.7 µM 5% | [2]; at 11.0 µM 49% | [3]; [17] -60% | [4]; at 1.2 µM -6% | [4]; at 3.7 µM -4% | [4]; at 11.0 µM -1% | [4]; at 33.0 µM 18% | [5]; [17] -53% | [5]; [18] -25% | [5]; at 50.0 µM 17.2% | [6]; at 1.2 µM -7% | [6]; at 3.7 µM -4% | [6]; [17] -71% | [6]; at 11.0 µM 0% | [6]; [18] 60% | [7]; at 1.2 µM 6% | [7]; at 3.7 µM 9% | [8]; at 1.2 µM -10% | [8]; at 3.7 µM -4% | [8]; at 11.0 µM 4% | [9]; at 1.2 µM -10% | [9]; at 3.7 µM -5% | [9]; at 11.0 µM 37% | [10]; [17] -138% | [11]; at 1.2 µM -6% | [11]; at 3.7 µM -6% | [11]; at 11.0 µM 7%
active: [1]; at 100.0 µM 99% | [2]; at 33.0 µM 99% | [2]; at 100.0 µM 99% | [3]; [18] 74% | [3]; at 50.0 µM 85.9% | [4]; at 100.0 µM 98% | [6]; at 33.0 µM 79% | [6]; at 50.0 µM 93.7% | [6]; at 100.0 µM 98% | [7]; at 11.0 µM 70% | [7]; at 33.0 µM 99% | [7]; at 100.0 µM 99% | [8]; at 33.0 µM 96% | [8]; at 100.0 µM 98% | [9]; at 33.0 µM 99% | [9]; at 100.0 µM 99% | [10]; [18] 83% | [10]; at 50.0 µM 94% | [11]; at 33.0 µM 87% | [11]; at 100.0 µM 99%

Cc1cc(Cl)ccc1NC(=O)/C(Cl)=C1/Sc2ccccc2NC1=O
inactive: [12]; at 1.2 µM -3% | [12]; at 3.7 µM -3% | [12]; at 11.0 µM -2% | [12]; at 33.0 µM 0% | [12]; at 100.0 µM 27% | [13]; at 1.2 µM -1% | [13]; at 3.7 µM -3% | [13]; at 11.0 µM -4% | [13]; at 33.0 µM -41% | [13]; at 100.0 µM 3% | [14]; at 1.2 µM 1% | [14]; at 3.7 µM 4% | [14]; at 11.0 µM 7% | [14]; at 33.0 µM 8% | [14]; at 100.0 µM 2% | [15]; at 1.2 µM -2% | [15]; at 3.7 µM -1% | [15]; at 11.0 µM -3% | [15]; at 33.0 µM -5% | [15]; at 100.0 µM -2% | [16]; at 1.2 µM 2% | [16]; at 3.7 µM 24% | [16]; [17] 47% | [16]; at 11.0 µM 29% | [16]; at 33.0 µM 3% | [16]; at 100.0 µM 24% | [1]; at 1.2 µM -1% | [1]; at 3.7 µM -5% | [1]; [17] 24% | [1]; at 11.0 µM -6% | [1]; at 33.0 µM -5% | [1]; [18] 62% | [1]; at 50.0 µM 56.9% | [1]; at 100.0 µM 16% | [2]; at 1.2 µM 1% | [2]; at 3.7 µM 4% | [2]; at 11.0 µM 5% | [2]; at 33.0 µM 4% | [2]; at 100.0 µM 2% | [3]; [17] 36% | [3]; at 50.0 µM 68.5% | [4]; at 1.2 µM -8% | [4]; at 3.7 µM -1% | [4]; at 11.0 µM -6% | [4]; at 33.0 µM -7% | [4]; at 100.0 µM -14% | [5]; [17] 23% | [5]; [18] 57% | [5]; at 50.0 µM -5.3% | [6]; at 1.2 µM -2% | [6]; at 3.7 µM -2% | [6]; [17] 35% | [6]; at 11.0 µM -3% | [6]; at 33.0 µM -4% | [6]; at 50.0 µM 20.2% | [6]; at 100.0 µM 7% | [7]; at 1.2 µM -2% | [7]; at 3.7 µM 7% | [7]; at 11.0 µM -2% | [7]; at 33.0 µM -2% | [7]; at 100.0 µM 2% | [8]; at 1.2 µM -1% | [8]; at 3.7 µM -3% | [8]; at 11.0 µM -3% | [8]; at 33.0 µM -5% | [8]; at 100.0 µM 0% | [9]; at 1.2 µM -1% | [9]; at 3.7 µM 2% | [9]; at 11.0 µM 4% | [9]; at 33.0 µM 7% | [9]; at 100.0 µM 31% | [10]; [17] 35% | [10]; at 50.0 µM 69.2% | [11]; at 1.2 µM 0% | [11]; at 3.7 µM 3% | [11]; at 11.0 µM 4% | [11]; at 33.0 µM 6% | [11]; at 100.0 µM 45%
active: [16]; [18] 82% | [16]; at 50.0 µM 72% | [3]; [18] 91% | [6]; [18] 91% | [10]; [18] 80%
